High-throughput results (PubChem BioAssay)
Compounds with a hit are over-represented: about 2.9% of the library has one in this group of screens.
EPAC2 antag – Validation qHTS for antagonist of cAMP-regulated guanine nucleotide exchange factor 4 (EPAC2); Rap guanine nucleotide exchange factor 4 (Homo sapiens), Q8WZA2; EPAC2 Rap1B BODIPY-GDP exchange, fluorescence; Potency, µM (doses to about 112 µM), for the others: at the top dose activity, negative = inhibition, actives largely listed as inhibitors; hit rate 1.7% among 16,000;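 note: 100% = activation by cAMP agonist control; nearly all actives have a fitted effect of over 40% in size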
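Normalized against a 6.5 mM cAMP agonist control, compounds were tested on 100 nM EPAC2 exchanging Rap1B-bound BODIPY-GDP (250 nM) for 50 uM GDP. Fluorescence drop (ex 480, em 540 nm) was tracked at room temperature over 30 min at 5-min intervals.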
EPAC1 ag val – Validation qHTS for agonist of cAMP-regulated guanine nucleotide exchange factor 3 (EPAC1). Potency, µM, inactives show max response, positive = active, actives largely listed as activators. AID 1645883, 2021. EPAC1 Rap1b BODIPY-GDP exchange, fluorescence. hit rate 1% among 16,000. Rap guanine nucleotide exchange factor 3 (Homo sapiens), O95398; note: nearly all actives have a fitted effect of over 70% in size
Numbers without * were called inactive; i = inactive; ? = inconclusive; ! = a repeat was not active. Calls come from the whole dose curve; as a rule, active = well fitted curve in the direction sought with a large enough effect; inconclusive = small, poorly fitted or top-dose-only effect, or another doubt; inactive = no such curve, though single readings can be large; an effect the other way counts as inactive or inconclusive. Unless noted, % is set by controls: 0 for no effect and ±100 for the full control effect; potency is the fitted concentration of half-maximal effect.

SMILES | EPAC2 antag | EPAC1 ag val
C=CC1=C(C)C2=CC3=NC(=C(CC(=O)[O-])C4=NC(=C(C)C4=C([O-])[O-])C=c4[n-]c(c(C)c4CC)=CC1=N2)C(CCC(=O)[O-])C3C.[Cu+2].[Na+].[Na+].[Na+] (configuration not stated) | 2% | -65%
CC(=O)Oc1ccc(C(c2ccc(OC(C)=O)cc2)c2ccccn2)cc1 | 18µM* | -44%
C1=Cc2ccccc2/C1=C\c1ccc2c(c1)OCO2 | ? | 100µM*
CCOC(=O)/C=C/c1ccc2oc3ccccc3c(=O)c2c1 | -15% | -1%
CCOC(=O)[C@H](CCc1ccccc1)N[C@@H](C)C(=O)N1[C@@H](C(=O)O)C[C@@H]2CCC[C@@H]21 | i | 45µM*
COc1cccc(-c2nc3cc4c(cc3cc2CN(C(=O)c2cc(C)nn2C)C2CC2)CCC4)c1OC | ? | 0%
O=C(c1cccc(F)c1)N1CCC2(CC1)CCN(c1cccc(-c3ccccc3)c1)CC2 | -17% | -6%
COc1cc(-c2noc(C)c2-c2ccc(N(C)C)nc2)cc(OC)c1OC | ? | -2%
CC(C)(C)NCC(O)CSc1nc(-c2ccc(C(N)=O)s2)cs1 (configuration not stated) | 3% | -2%
CN(C)c1ccc(/C=C/c2cc(N(C)C)nc3ccccc23)cc1 | ? | -15%
COC(=O)/C=C/C(C)=C/C=C/C(C)=C/C=C/C=C(C)/C=C/C=C(C)/C=C/C(=O)O | 7% | -32%
CC(C)=CCc1c2c(c3occ(-c4ccc(O)cc4)c(=O)c3c1O)C=CC(C)(C)O2 | 32µM* | -170%
OCC(S)CS (configuration not stated) | -16% | 12%
COc1cccc(N2[C@@H](CC(C)=O)c3cc(C(F)(F)F)ccc3S2(=O)=O)c1 | ? | -2%
CN(C)c1ncc2nc(-c3ccc(F)cc3)c(=O)n(-c3ccccc3)c2n1 | -11% | 100µM*
COC(=O)N1CCC2(CCCN(Cc3cc(C(F)(F)F)cc(C(F)(F)F)c3)C2)CC1 | -25% | -28%
O=c1c(-c2cccs2)nc2cnc(Oc3ccccc3)nc2n1C1CC1 | -22% | -22%
CO[C@@H]1[C@@H](O[C@@H]2O[C@H](C)[C@@H](O[C@H]3C[C@@](C)(O)[C@@H](OC(=O)CC(C)C)[C@H](C)O3)[C@H](N(C)C)[C@H]2O)[C@@H](CC=O)C[C@@H](C)[C@@H](O)/C=C/C=C/C[C@@H](C)OC(=O)C[C@H]1O | -4% | 0%
O=C1OC2(c3ccccc31)c1cc(I)c(O)c(I)c1Oc1c2cc(I)c(O)c1I | i | 32µM*
Nc1cccc2c(N)cccc12 | ? | 29%
CC(C)C[C@@H]1NC(=O)[C@H](CCCN)NC(=O)[C@H](C(C)C)NC(=O)[C@@H]2CCCN2C(=O)[C@@H](Cc2ccccc2)NC(=O)[C@H](CC(C)C)NC(=O)[C@H](CCCN)NC(=O)[C@H](C(C)C)NC(=O)[C@@H]2CCCN2C(=O)[C@@H](Cc2ccccc2)NC1=O | ? | -38%
CC1=C[C@H](O)CC(C)(C)[C@H]1/C=C/C(C)=C/C=C/C(C)=C/C=C/C=C(C)/C=C/C=C(C)/C=C/C1=C(C)C[C@@H](O)CC1(C)C | 9% | -9%
COc1cccc2ccc(CN3CCC4(CC3)c3ccccc3[C@@H](NC(=O)c3ccccc3)[C@@H]4O)nc12 | 20% | -1%
C=CCCCCCCCCCCCC(O)CC(O)CO (stereo not drawn) (tested in a mixture with another compound) | 40µM* | -143%
O=C(O)C1=CC(=C(c2ccc(O)c(C(=O)O)c2)c2ccc(O)c(C(=O)O)c2)C=CC1=O | 40µM*! | ?
SMILES | EPAC2 antag | EPAC1 ag val
CC(C)CN(C[C@@H](O)[C@H](Cc1ccccc1)NC(=O)O[C@@H]1CCOC1)S(=O)(=O)c1ccc(N)cc1 | -5% | -13%
COc1ccc(C(=O)c2ccccc2O)c(O)c1 | 45µM*! | -4%
COc1ccc2c(c1)c(CC(=O)O)c(C)n2Cc1ccc(Cl)cc1 | -25% | 1%
COc1ccccc1CNc1nc(-c2ccc(N(C)C)cc2)nc2ccccc12 | -11% | ?
CC(C)[C@@H]1CC[C@@H](C)C[C@H]1OC(=O)c1ccccc1O | 4% | -6%
COc1ccccc1C(=O)N(Cc1cc2cccc(C)c2nc1N1CCC(O)CC1)C1CC1 | -12% | 4%
